Measured potencies and affinities stand elsewhere. Active and inactive are the calls of the source. The rule behind the calls is not given here.
target: Plasmodium falciparum protein kinase 6 (PK6, PF3D7_1337100) (UniProt Q8IDW1); assay: PfPK6 kinase inhibitors, biochemical, TCAMS library (AID 1159586); conditions: recombinant PfPK6, Kinase-Glo ATP depletion luminescence
Sequence (Q8IDW1 1-305): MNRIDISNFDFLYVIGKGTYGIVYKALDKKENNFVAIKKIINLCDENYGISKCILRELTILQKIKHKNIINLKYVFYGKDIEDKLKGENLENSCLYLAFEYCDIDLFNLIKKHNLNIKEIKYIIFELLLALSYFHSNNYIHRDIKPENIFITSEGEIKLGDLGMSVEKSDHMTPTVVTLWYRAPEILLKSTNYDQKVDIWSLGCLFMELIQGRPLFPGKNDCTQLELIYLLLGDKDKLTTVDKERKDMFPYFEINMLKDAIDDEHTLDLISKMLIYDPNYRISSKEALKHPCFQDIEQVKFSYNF

outcome, inactive:
COc1ccc(C(C(=O)NC2CCN(C[C@H](O)c3ccnc4ccc(OC)cc34)CC2)N2CCN(Cc3ccccc3)CC2)cc1 (some centres undefined)
CS(=O)(=O)c1ccc2nc(NC(=O)c3csnn3)sc2c1
O=C(/C=C/c1ccc(Cl)c(Cl)c1)NCCCCCN1CCCN(C(=O)Nc2cccc(F)c2)CC1
Cn1ccnc1S(=O)(=O)CCNCc1ccc(-c2ccc3ncnc(Nc4ccc(OCc5cccc(F)c5)c(Cl)c4)c3c2)o1
Cc1ccccc1C1CCN(C2CCC(NC(=O)/C=C/c3cccc(F)c3)CC2)CC1 (centres undefined)
Cc1nc2ccccc2c(=O)n1NCc1ccc(Cl)c(Cl)c1
CCNc1cc(C)nc(Nc2ccc(NS(=O)(=O)c3ccccc3)cc2)n1
CCCCCCCc1ccc(-c2c(C)[nH]c(C)c(Cl)c2=O)cn1
O=C(C=Cc1cn(-c2ccccc2)nc1-c1cccs1)N1CCN(c2ccncc2)CC1
O=C(Nc1ccc(C(F)(F)F)cc1)Nc1ccccc1N1CCNCC1
CCC(CC(NCCCCNC(=O)c1ccc(NC(=O)c2ccc(Cl)cc2)cc1)c1ccccc1)c1ccccc1OC (centres undefined)
O=C(/C=C/c1ccc(Cl)c(Cl)c1)NCCCCCN1CCC(NC(=O)Nc2cccc(C(F)(F)F)c2)CC1
Cc1noc(C)c1-c1ccc2c(Nc3ccccc3C(C)(C)C)c(C(=O)NCc3ccc(OC(C)C)cc3)cnc2c1
FC(F)(F)c1cccc(CNCCCCCNCc2ccc(Cl)cc2)c1
C[C@@H]1CN(c2nc(NCCc3ccc(O)cc3)nc(NCc3ccccc3-c3ccc(C(F)(F)F)cc3)n2)C[C@H](C)N1
CC1(CCc2ccccc2)N=C(N)N=C(N)C1c1ccc(Cl)c(Cl)c1 (centres undefined)
CCN(CC)C(=NCCCCCCN=C(NC(N)=NCc1cccc(Cl)c1)N(CC)CC)NC(N)=NCc1cccc(Cl)c1
Cc1nc(-c2ccc(-c3ccc(NC(=O)c4coc5ccc(N6C[C@@H](C)N[C@@H](C)C6)cc45)cc3)c(C)c2)no1
COc1ccc(CCn2c(=N)c(C(=O)NCc3cccnc3)cc3c(=O)n4cccc(C)c4nc32)cc1
O=C(NCC1CCN(Cc2ccc(F)cc2)C1)c1cc(-c2cccc(C(F)(F)F)c2)cs1 (centres undefined)
c1ccc(COc2ccc(C3CCCCC3)cc2)nc1
Clc1ccc2c(NCCNc3ccnc4cc(Cl)ccc34)ccnc2c1
NC1=NC(c2ccccc2)(c2ccccc2)C(=O)N1CC1CCC1
CCc1cn2c3c(cc(C(=O)N[C@@H](Cc4cc(F)cc(F)c4)[C@H](O)CNC4CC4)cc13)N(C)S(=O)(=O)CC2
CCNc1cc(C(=O)N[C@@H](Cc2ccc(F)c(F)c2)[C@H](O)CNCc2cccc(OC)c2)cc(N2CCCCS2(=O)=O)c1
CN(C)CCOc1cc(NC(=O)Nc2ccc(-c3ccncc3)c(C(F)(F)F)c2)ccc1Cl
COc1c(C2CCN(CCCCNC(=O)c3noc(-c4ccc(C#N)cc4)n3)CC2)ccc2c1CCCC2
CC1(C)N=C(N)N=C(N)N1OCCCCOc1ccccc1
O=C(Nc1cccc(-c2cccc(-c3nc4ccccc4[nH]3)c2)c1)N[C@@H]1C[C@H]1c1ccccc1
COc1cc(F)c2ncc(Cl)c([C@H](O)CN3CCC(NCc4cc5c(cn4)OCCO5)CC3)c2c1
CN1CCCN(Cc2ccc(-c3cccc(NC(=O)c4ccc(F)cc4)c3)cc2)CC1
COc1cccc(CNC(=O)c2cnc(N3CCN(c4ccncc4)CC3)c(Cl)c2)c1
COc1ccc(CNCc2ccccc2)cc1-c1ccc(S(=O)(=O)NCCN2CCCC2)cc1
O=C(Nc1cc(Cl)c(Cl)cc1NC(=O)c1cccc(-c2ccccc2)c1O)c1cccc(-c2ccccc2)c1O
CCc1c(C)nc2nc(Cc3cccc(F)c3)nn2c1N1CCN(c2ccccn2)CC1
Cn1ncc2c3c(CCN4CCC(NCc5cc6c(cn5)OCCO6)CC4)c(Cl)cnc3ccc21
CCCc1cn2c3c(cc(C(=O)N[C@@H](Cc4ccccc4)[C@H](O)CNC4CCCCC4)cc13)N(CC)S(=O)(=O)CC2
CC(C)CNCc1cccc(-c2cccc(CNCCCN3CCN(C)CC3)c2)c1
CC(CCc1ccccc1)NCC(O)c1ccc2c(c1)S(=O)(=O)c1ccccc1N2 (centres undefined)
